Assay outcomes from PubChem BioAssay.
The list is not random: actives were taken first. Their share in the collection is about 17%.
ClpP mod – qHTS Assay for Activators of ClpP | 1.9% of 340,000 active | Potency, µM (doses to about 57.5 µM), for inactives: at the top dose activity change, negative = active | purified B. subtilis ClpP, FRET peptide cleavage, 20 min | AID 651965, 2013; active means well fitted falling curve with a large enough effect; inconclusive means small, poorly fitted or top-dose-only effect; inactive means no such curve, though single readings can be large or run the other way; further: the source files actives as falling curves though it sought activators and does not explain the sign; nearly all actives have a fitted effect of over 65% in size
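Purified B. subtilis ClpP, 10 microg/mL final in Tris/HCl pH8 with KCl, BSA, glycerol and Tween-20, cleaved an Abz/nitrotyrosine-quenched decapeptide. Fluorescence (ex 320, em 430) was read at 0 and 20 min at room temperature. Delta was normalized to 5.8 microM ADEP and DMSO/no-enzyme controls.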
TDP1 block – qHTS Assay for Inhibitors of Tyrosyl-DNA Phosphodiesterase (TDP1) | Potency, µM (titrated, usually from 130 µM), without a hit: top-dose activity change, negative = inhibition, actives largely listed as inhibitors | recombinant TDP1, AlphaScreen DNA substrate cleavage | Tyrosyl-DNA phosphodiesterase 1 (Homo sapiens), Q9NUW8 | 0.28% of 350,000 active | AID 485290, 2010; further: on the % scale 0 is the no-effect control and ±100 the full control effect; nearly all actives have a fitted effect of over 40% in size
Target sequence (Q9NUW8 whole entry, looked up): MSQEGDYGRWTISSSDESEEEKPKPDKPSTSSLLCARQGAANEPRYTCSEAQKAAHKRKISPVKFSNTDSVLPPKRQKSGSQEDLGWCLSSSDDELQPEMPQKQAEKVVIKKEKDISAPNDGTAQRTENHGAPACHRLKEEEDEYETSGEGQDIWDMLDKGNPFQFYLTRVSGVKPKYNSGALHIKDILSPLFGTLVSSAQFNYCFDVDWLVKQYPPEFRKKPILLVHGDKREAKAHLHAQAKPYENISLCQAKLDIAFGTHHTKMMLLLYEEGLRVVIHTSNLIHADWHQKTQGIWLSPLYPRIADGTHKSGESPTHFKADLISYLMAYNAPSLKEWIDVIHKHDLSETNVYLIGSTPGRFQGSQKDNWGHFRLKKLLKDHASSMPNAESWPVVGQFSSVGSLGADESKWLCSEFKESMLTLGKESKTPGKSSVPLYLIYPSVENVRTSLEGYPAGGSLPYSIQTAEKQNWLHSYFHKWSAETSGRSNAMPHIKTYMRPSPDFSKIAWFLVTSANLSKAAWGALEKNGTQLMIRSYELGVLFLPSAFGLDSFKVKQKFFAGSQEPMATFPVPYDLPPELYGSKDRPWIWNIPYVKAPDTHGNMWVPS
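Recombinant E. coli-expressed Tdp1 (1 nM) preincubated with compound 15 min at RT, then 5'-biotin/3'-phosphotyrosine-FITC DNA substrate (15 nM) added for 5 min. AlphaScreen beads (10 ug/ml) added, 10 min RT; tyrosine-FITC cleavage read as signal loss.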
TDP1 cell noCPT – qHTS for Inhibitors of human tyrosyl-DNA phosphodiesterase 1 (TDP1): qHTS in cells in absence of CPT; 15% of 420,000 active; AID 686978, 2013; DT40 Tdp1-/- hTDP1 cells, no CPT, ATP luminescence, 48 h; Potency, µM (top dose mostly 46.2 µM), inactives show top-dose activity change, negative = growth inhibition, most hits filed as inhibitors; further: on the % scale 0 is the no-effect control and ±100 the full control effect; nearly all actives have a fitted effect of over 55% in size
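Growth kinetics read by CellTiter-Glo luminescence after ≥48 hr at 37 °C. Cells: DT40 Tdp1-/- stably carrying human TDP1, 400 per well, compound exposure in the absence of CPT (DMSO vehicle).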
TDP1 cell CPT – qHTS for Inhibitors of human tyrosyl-DNA phosphodiesterase 1 (TDP1): qHTS in cells in presence of CPT. chicken DT40 Tdp1-/-;hTDP1 cells + 20 nM CPT, ATP luminescence, 48 h. 12% of 420,000 active. Potency, µM (top dose mostly 46.2 µM), for the others: top-dose activity change, negative = growth inhibition, usual class: inhibitors; further: on the % scale 0 is the no-effect control and ±100 the full control effect; nearly all actives have a fitted effect of over 55% in size
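Cell growth measured by CellTiter-Glo luminescence after a minimum 48 h, 37 C compound exposure with 20 nM CPT in Tdp1-knockout DT40 cells stably expressing hTDP1, seeded 400/well; qHTS titration format.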
Active calls of the source: *; ? = inconclusive; . = not tested or not shown; ! = not active in a repeat; [ ] = another dose, or the depositor's remark. Unless noted, the call rests on the fitted dose curve; in most records, active means well fitted curve in the direction sought with a large enough effect; inconclusive means small, poorly fitted or top-dose-only effect, or another doubt; inactive means no such curve, though single readings can be large; an effect the other way counts as inactive or inconclusive. Potency means the concentration at half of the fitted maximal effect.

SMILES | ClpP mod | TDP1 block | TDP1 cell noCPT | TDP1 cell CPT
COc1ccccc1N(CC(O)Cn1c(C)nc2ccccc21)S(=O)(=O)c1ccccc1 (centres undefined) | -18% | 0% | 29µM* | ?
OCCNc1ncnc2c1nnn2Cc1ccccc1Cl | -7% | . | -15% | -7%
Cc1cccc(CCNC(=O)C2CCC(CNS(=O)(=O)c3c(C)cc(C)cc3C)CC2)c1 (centres undefined) | 1% | -3% | 16µM* | ?
OC(c1ccc(CN2CCCCC2)cc1)c1ncc(-c2ccccc2)[nH]1 (centres undefined) | -3% | . | -14% | 5%
Cc1ccccc1COC[C@H](CC(C)C)N1CCN(C(=O)c2cccc(C(F)(F)F)c2)CCC1=O | 3% | 0% | 13µM* | 16µM*
Cc1ccc(CNC(=O)c2ccc3nc(N4CCCCC4)sc3c2)cc1 | ? | 0% | -19% | -25%
C[C@]12c3[nH]c4cc(-c5ccco5)ccc4c3CCN1C(=O)[C@@H](CC(=O)NCc1ccco1)C[C@@H]2C(=O)N1CCOCC1 | 4% | 3%[56.1 µM] | ? | ?
CCOC(=O)c1c(NC(=O)COC(=O)CCOc2cc(C)ccc2C)sc(C(=O)N(C)C)c1C | -2% | . | -5% | -5%
Cc1oc2ncn(CC(C)C)c(=O)c2c1C(=O)Nc1cccc(C(F)(F)F)c1 | 1% | 0% | -1% | -10%
CCCCc1cc(=O)oc2cc(OC(C)C(=O)NCC3CCC(C(=O)O)CC3)c(Cl)cc12 (centres undefined) | 5% | . | -20% | -23%
COCCNc1ncnc2c1[nH]c1ccccc12 | -2% | 4% | 12µM* | ?
O=C(NN=Cc1ccc(O)cc1O)c1ccccc1NS(=O)(=O)c1cccs1 | -8% | -1% | 21µM* | ?
CCSc1nnc2c(n1)OC1(CCCC1)Nc1ccccc1-2 | -1% | 5% | ? | -6%
COc1ccc(-c2c3c(nc4sc(C(=O)Nc5cccc(OC)c5)c(N)c24)CC(C)(C)CC3=O)cc1 | 0% | . | 13µM* | ?
Cc1csc(NC(=O)C2(C)CCN2C(=O)C(C)C)c1C#N (centres undefined) | 1% | . | 8.2µM* | 8.2µM*
COc1ccc(CCNC(=O)CCc2cc(OC)c(OC)c(OC)c2)cc1OC | . | . | 2% | 24%
O=C(NCCc1ccccc1)C1CCCN(S(=O)(=O)c2cccc3nsnc23)C1 (centres undefined) | 1% | -5% | 13µM* | ?
C/C=C1\CC2C=CC1C2 (centres undefined) | . | 14% | . | .
O=C(COCc1cc(-c2ccc3c(c2)OCO3)on1)Nc1cccc(O)c1 | -7% | 5% | ? | ?
COc1ccc(C(CCNCc2ccc(OC)c(OC)c2)c2ccc(F)cc2)cc1 (centres undefined) | . | . | -7% | 4%
Cc1cc(=O)oc2cc(Oc3ncccn3)ccc12 | 32µM* | 5% | -13% | -18%
CCOC(=O)[C@]12CCC=C1N(CCC1=CCCCC1)C(=O)[C@H](CC(=O)N1CCCC1)C2 | -6% | . | ? | 23µM*
CC(C)C(=O)NC(NC(=O)C(C)C)c1ccc([N+](=O)[O-])cc1 | -3% | 3% | -3% | -1%
C/C(=N\N1CCCCC1)c1ccccc1O | 2% | . | -14% | -12%
O=C(Nc1ccccc1C(=O)Nc1nnc(C(F)(F)F)s1)c1ccccc1Cl | . | 4% | 16µM* | ?
SMILES | ClpP mod | TDP1 block | TDP1 cell noCPT | TDP1 cell CPT
COc1cccc(Cn2cnc(-c3ccccc3OC)c2-c2cccs2)c1 | -21% | . | ? | ?
CN1CCc2c(sc(NC(=O)c3ccc(S(=O)(=O)N4CCCCCC4)cc3)c2C(N)=O)C1 | -3% | 2% | 12µM* | 18µM*
COc1ccc2nc(N3CCCC(C(=O)NCCc4ccc(OC)c(OC)c4)C3)sc2c1 (centres undefined) | . | -4% | 13µM* | ?
CCOc1ccccc1C(=O)N1CCC(c2nc3ccccc3o2)CC1 | -5% | -7% | 21µM* | ?
COc1c(Cl)cnn(-c2ccc(C)cc2)c1=O | -9% | 8% | 16µM* | ?
CCCCn1nnnc1C1(C)CCC(=O)N1CCc1c[nH]c2ccccc12 (centres undefined) | -3% | . | -18% | -24%
O=C1OC(c2ccccc2)(c2ccc3cc(O)ccc3c2)c2ccccc21 (centres undefined) | . | . | ? | 21µM*
Cc1ccc(-n2c(=O)c3c(cnn3C)n(CC(=O)Nc3cccc(Cl)c3)c2=O)cc1 | -3% | 3% | ? | ?
O=C(CN1C(=O)NC2NC(=O)NC21)N/N=C/c1ccccc1O (centres undefined) | . | -2% | -3% | 10%
Cc1ccccc1OCCC(=O)Nc1ccc2c(C)cc(=O)oc2c1 | 3% | -10% | 13% | ?
C#CCOCCOCCOCCNc1nc(N2CCOCC2)nc(N2CCN(C(=O)CCCCCCCCCCNC(=O)[C@@H](CCSC)n3cc(CCO)nn3)CC2)n1 | -3% | 3% | ? | ?
CCN(CC)CCOC(=O)c1ccc(NC(=O)CCCN2C(=O)S/C(=C/c3ccc(OC)cc3)C2=S)cc1 | . | 7% | 21µM* | ?
COc1cccc(N2CC(O)=C(c3nc4ccccc4s3)C2=N)c1 | -10% | 5% | 1.5µM* | 1.6µM*
CC(NC(=O)Nc1ccc(Cl)c(Cl)c1)C(c1ccccc1)N1CCOCC1 (centres undefined) | 0% | 1% | ? | 26µM*
C=CCn1c(C)cc(C(=O)COC(=O)/C=C/c2c(C)nn(C3CCS(=O)(=O)C3)c2Cl)c1C (centres undefined) | -1% | -7% | -25% | ?
O=C(NNC1=Nc2ccccc2SC1)c1ccc(Cl)cc1 | . | . | 12µM* | 6.5µM*
CC(C)Oc1ccc(CNC(=O)c2sc3ncccc3c2-n2cccc2)cc1 | 0% | 5% | 18µM* | 21µM*
O=C(Nc1ccc2c(c1)C(=O)NC2=O)c1cccc(Cl)c1 | -10% | . | -10% | 0%
COc1ccc(C2=NS(=O)(=O)N(C)C(C(=O)Nc3cc(OC)c(OC)c(OC)c3)=C2)cc1 | . | 7% | 15µM* | 12µM*
O=C(COC(=O)CC1CC2CCC1C2)Nc1cccc(S(=O)(=O)NC2=NCCCCC2)c1 (centres undefined) | 1% | 3% | 29µM* | ?
CCN(CC)c1ncnc2c1cnn2-c1cc(Cl)ccc1C | -1% | 8% | 21µM* | 21µM*
CCOc1ccccc1NC(=O)Cn1nnc(C(=O)NCc2ccc(F)cc2)c1N | 0% | 0% | ? | ?
